Experimental data: PubChem BioAssay

biological target: Luciferin 4-monooxygenase (Photinus pyralis) (UniProt P08659); assay: inhibition of purified Photinus pyralis luciferase – biochemical, luminescence, purified enzyme, 2006 set, primary screen (AID 1141); details: purified firefly luciferase, SteadyGlo luminescence, 30 min; higher = more signal, called active from +8 up or from −8 down;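 also: cell-free assay with purified firefly luciferase at 100 ng per well in PBS; test concentration not given here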
Sequence (P08659 whole entry, looked up): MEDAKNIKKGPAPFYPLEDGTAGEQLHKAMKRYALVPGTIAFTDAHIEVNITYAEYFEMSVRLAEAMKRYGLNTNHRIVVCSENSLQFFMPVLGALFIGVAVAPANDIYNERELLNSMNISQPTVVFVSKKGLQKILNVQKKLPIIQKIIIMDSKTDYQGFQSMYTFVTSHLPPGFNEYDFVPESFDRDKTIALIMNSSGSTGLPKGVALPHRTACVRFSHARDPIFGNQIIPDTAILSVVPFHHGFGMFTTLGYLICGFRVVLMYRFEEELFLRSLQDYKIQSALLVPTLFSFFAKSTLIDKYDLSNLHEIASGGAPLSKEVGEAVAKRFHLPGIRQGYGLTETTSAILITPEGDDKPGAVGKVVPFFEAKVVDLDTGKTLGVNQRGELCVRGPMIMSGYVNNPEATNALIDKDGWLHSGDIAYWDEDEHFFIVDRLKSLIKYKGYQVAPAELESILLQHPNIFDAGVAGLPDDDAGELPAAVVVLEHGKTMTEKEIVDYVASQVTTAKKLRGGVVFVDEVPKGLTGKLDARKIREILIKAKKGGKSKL

z-score, inactive:
Cc1ccc(S[C@]2(C(=O)NC3CC3)CC(=O)N(Cc3cc(C(F)(F)F)cc(C(F)(F)F)c3)[C@@H]2c2ccc(CO)cc2)cc1 1.22, O=C/C=C/c1ccccc1Cl -2.21, COC(=O)[C@@]1(Cc2ccccc2N=[N+]=[N-])N=C(c2ccc(OCCCO)cc2)O[C@H]1c1ccccc1CN=[N+]=[N-] -1.76, COC(=O)C(CC#Cc1ccc2c(c1)[C@]1(C(=O)N2)[C@H](C(=O)N2CCCCCCC2)[C@H]2C(=O)O[C@H](c3ccccc3)[C@H](c3ccccc3)N2[C@@H]1c1ccc(O)cc1)C(=O)OC -0.269, C=CCC(OC(C)=O)[C@@H]1[C@@H](N(Cc2cccc3ccccc23)C(=O)c2ccc(C)cc2)c2cc(OCCCO)ccc2N1C(=O)c1ccc(-c2ccccc2)cc1 (some centres not stated) -1.18, CCOC(=O)C[C@H]1[C@H](OC(=O)c2ccccc2-c2ccccc2)[C@@H](NC(=O)C2CCCCC2)c2cc(OCCCO)ccc2N1C(=O)c1ccccc1 -0.539, CC(C)CNC(=O)[C@@]1(C)c2ccccc2C(=O)N(Cc2ccc(OC(F)(F)F)cc2)[C@H]1c1ccc(CO)cc1 -1.22, C=CC[C@]1(C(=O)O)N=C(c2ccc(OCCCO)cc2)O[C@H]1c1ccccc1 -1.8, O=C1OCC=C[C@H]2OC34C=CCN(Cc5ccccc5)C(=O)[C@H]3N(CCO)C(=O)[C@@H]4[C@@H]12 (some centres not stated) -3.69, CO[C@@H]1COC(=O)CC=C[C@@H](C)[C@H](OC)COC(=O)CC=C[C@H]1C -1.08, CO[C@H]1COC(=O)[C@@H](C)COC(=O)[C@H](Cc2ccccc2)NC(=O)CC=C[C@H]1C -0.897, CN(C)c1ccc(C(O)C2C=CC3C(=O)NC(=O)C3N2Nc2ccc(Cl)cc2Cl)cc1 (configuration not stated) -0.316, COc1ccc([Si](C)(C)[C@H]2[C@H](CCO)O[C@@]3(C(=O)N(Cc4ccccc4)c4ccc(N5C(=O)c6cccc7cccc5c67)cc43)[C@@H]2C)cc1 -1.84, CO[C@@H]1COC(=O)CC=C[C@H](C)COC(=O)[C@H](Cc2ccccc2)NC(=O)CC=C[C@H]1C -0.964, CCOC(=O)C[C@H]1[C@H](OC(=O)Cc2ccc3c(c2)OCO3)[C@@H](NC(=O)CC(C)C)c2cc(OCCCO)ccc2N1C(=O)c1ccccc1 -1.26, CO[C@@H]1COC(=O)[C@H](COCc2ccccc2)NC(=O)CC=C[C@@H](C)[C@H](OC)COC(=O)[C@H](COCc2ccccc2)NC(=O)CC=C[C@H]1C -0.901, CC/C=C/C(=O)N(C[C@@H]1CCCO1)[C@@H]1CC(C(=O)NCCO)=C[C@H](Oc2c(I)cc(CO)cc2OC)[C@H]1O -1.47, CCC1=C2CN(Cc3ccccc3Br)[C@@H]([C@@H](O)Cc3ccccc3)C2C=CCC1 (some centres not stated) -0.852, CC(=O)NCCCC[C@@H]1NC(=O)[C@@H]2C[C@H](C(=O)NCCCCCNC(=O)CS)[C@H](c3ccc(O)cc3)N2C1=O -1.88, C=C(C)[C@@H]1CC=C(C(O)C2C=CC3C(=O)NC(=O)C3N2Nc2ccccn2)CC1 (some centres not stated) -0.332, CCCC=C(CCC)[C@@H](NC(=O)c1ccc(C(F)(F)F)cc1)c1ccccc1 1.2, CO[C@@H]1COC(=O)[C@H](C)NC(=O)CC=C[C@@H](C)[C@H](NS(=O)(=O)c2ccc(C)cc2)COC(=O)CC=C[C@@H]1C -1.11, COC(=O)C1=C(C)N(Cc2ccccc2)c2c(C(=O)OC)c(C(=O)OC)c(C(=O)OC)c(=O)n2[C@@H]1c1ccccc1 -1.01, CO[C@H]1COC(=O)[C@@H](Cc2ccccc2)NC(=O)[C@@H](C)COC(=O)CC=C[C@@H]1C -1.16, CC(C)NC(=O)[C@@]1(Cc2ccccc2I)c2ccccc2C(=O)N(C2CCCCC2)[C@H]1c1ccc(CO)cc1 0.95, COc1ccc([Si](C)(C)[C@H]2[C@H](CC(=O)N3Cc4ccccc4C[C@H]3CO)O[C@@]3(C(=O)N(Cc4cccc(N5CCOC5=O)c4)c4ccccc43)[C@@H]2C)cc1 -0.86, O=C1NC(=O)C2C1C=CC(C(O)C=Cc1ccc([N+](=O)[O-])cc1)N2Nc1ccccn1 (configuration not stated) -1.07
